Test results: PubChem BioAssay AID2158 (National Center for Advancing Translational Sciences (NCATS), 2009)
Inconclusive results are not listed. Calls of active or inactive are those of the source. Calls come from the whole dose curve; as a rule, active = well fitted inhibition curve with a large enough effect; inconclusive = small, poorly fitted or top-dose-only effect; inactive = no such curve, though single readings can be large or run the other way.

target: Cruzipain (Trypanosoma cruzi) (UniProt P25779); assay: Confirmation qHTS Assay for Inhibitors of Cruzain; settings: purified cruzain, Z-FR-AMC fluorescence, 0.01% Triton; note: nearly all actives have a fitted effect of over 40% in size;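 for Activity change, negative = inhibition: plate controls were uninhibited enzyme control for no effect and buffer wells lacking enzyme for full effect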
Method in brief: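 Purified cruzain, 1.5 nM, pre-incubated 15 min at room temperature with compound in 100 mM sodium acetate pH 5.5, 5 mM DTT, 0.01% Triton X-100. Then 2 uM Z-FR-AMC added; AMC fluorescence (ex 360/em 450 nm) increase over 60 s gave reaction progress.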
Potency is the fitted concentration of half-maximal effect.

Sequence of Cruzipain (Trypanosoma cruzi) (P25779 123-467 limits assumed): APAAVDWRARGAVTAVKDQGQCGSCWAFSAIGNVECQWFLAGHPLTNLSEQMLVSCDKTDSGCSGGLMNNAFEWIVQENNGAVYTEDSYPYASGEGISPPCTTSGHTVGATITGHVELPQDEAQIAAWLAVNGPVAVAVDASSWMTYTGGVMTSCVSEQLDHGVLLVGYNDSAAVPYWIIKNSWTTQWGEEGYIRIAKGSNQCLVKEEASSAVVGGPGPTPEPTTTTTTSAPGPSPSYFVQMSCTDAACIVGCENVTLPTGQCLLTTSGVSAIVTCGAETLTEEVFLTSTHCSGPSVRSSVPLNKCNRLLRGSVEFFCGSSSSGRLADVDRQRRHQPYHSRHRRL

Potency, active:
CC(C)CNc1nc(C#N)nc(Nc2ccccc2)n1 0.891 µM
CNC(=O)c1ccc2nc(-c3ccco3)c(-c3ccco3)nc2c1 7.08 µM
O=C(NCCc1nc2ccccc2n1CCCOc1ccc2ccccc2c1)C1CCCCC1 1.12 µM
N#Cc1nc(Nc2ccc3ccccc3c2)nc(NC2CCCC2)n1 1.26 µM
CCN(CC)c1nc(C#N)nc(OC)n1 7.08 µM
COc1cc(C(=O)COC(=O)CNC(=O)C2CCCCC2)cc(OC)c1OC 7.94 µM
Cc1ccccc1OCCCn1c(CCNC(=O)C2CCCCC2)nc2ccccc21 1 µM
CCN1CCN(CCCNC(=O)c2cc3c(s2)-c2ccccc2OC3)CC1 15.8 µM
CCCN(CCC)c1nc(C#N)nc(N(CCC)CCC)n1 3.55 µM

Activity change, negative = inhibition, inactive:
Cc1ccc2[nH]c(=O)c(CN(Cc3ccco3)Cc3nnnn3Cc3ccccc3)cc2c1 -13.8%
O=C(O)Cc1nnc(-c2cc3ccccc3[nH]2)s1 10.6%
O=C(CNC(=O)c1ccccc1)NCC(=O)OCC(=O)c1ccc2ccccc2c1 21.1%
O=C(Cn1cc(CNC(=O)C2CCCCC2)nn1)Nc1cc(C(F)(F)F)ccc1Cl 0.597%
CCOc1ccc(CN2C(=O)c3ccccc3Sc3ccc(C(=O)NCc4ccc5c(c4)OCO5)cc32)cc1 6.89%
NNC(=O)Cn1c(SCc2ccccc2)nc2ccccc21 3.64%
c1ccc(CN(Cc2ccccc2)Cc2nnc(-c3cc4ccccc4[nH]3)s2)cc1 -2.53%
